HT1080NT lethal: kills 2HG-producing HT-1080-NT fibrosarcoma cells; 1.6% of 360,000 active; AID 686970; Potency, µM (highest dose often 46.1 µM), for the others: at the top dose activity, negative = less viability, most hits filed as cytotoxic; HT-1080-NT fibrosarcoma viability, CellTiter-Glo ATP luminescence, 48 h;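 further: NT is the 2HG producing partner of a matched IDH1 knockdown line; potency means the concentration at half of the fitted maximal effect; 0% = DMSO-treated cells and -100% = media-only wells without cells; nearly all actives have a fitted effect of over 55% in size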
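A 48-hour cytotoxicity screen used HT-1080-NT cells plated 2 hours before compound delivery. ATP-based CellTiter-Glo luminescence measured viability, normalized to DMSO and no-cell controls.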
DT40 TDP1 no CPT: qHTS for Inhibitors of human tyrosyl-DNA phosphodiesterase 1 (TDP1): qHTS in cells in absence of CPT. DT40 Tdp1-/- hTDP1 cells, no CPT, ATP luminescence, 48 h. Potency, µM (doses to about 46.2 µM), for inactives: at the top dose activity change, negative = growth inhibition, actives largely listed as inhibitors. 15% of 420,000 active. AID 686978, 2013; further: potency means the concentration at half of the fitted maximal effect; nearly all actives have a fitted effect of over 55% in size
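Compound effects on proliferation are scored in DT40 Tdp1-/-;hTDP1 cells in the absence of CPT. ATP levels (CellTiter-Glo luminescence) are recorded after a ≥48 hr, 37 °C incubation.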
HT1080 IDH1KD tx: toxicity to HT-1080 IDH1 knockdown cells (counter line). HT-1080 IDH1 knockdown viability, ATP luminescence, 48 h. Potency, µM (top dose mostly 46.1 µM), for inactives: top-dose activity, negative = toxicity, usual class: cytotoxic. 2% of 360,000 active;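 further: potency means the concentration at half of the fitted maximal effect; 0% = DMSO wells and -100% = cell-free medium wells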
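HT-1080-IDH1KD cells (IDH1 knocked down), 750/well in RPMI with 5% FBS, treated with compound 48 h at 37 degrees C. Viability by CellTiter-Glo luminescence, normalised to DMSO and no-cell wells; concentration-response curves classed.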
DT40 TDP1 CPT: DT40-hTDP1 cell growth loss with CPT; 12% of 420,000 active; chicken DT40 Tdp1-/-;hTDP1 cells + 20 nM CPT, ATP luminescence, 48 h; Potency, µM (series often up to 46.2 µM), for the others: at the highest dose activity change, negative = growth inhibition, hits mostly inhibitors; AID 686979; further: potency means the concentration at half of the fitted maximal effect; nearly all actives have a fitted effect of over 55% in size
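Cell growth measured by CellTiter-Glo luminescence after a minimum 48 h, 37 C compound exposure with 20 nM CPT in Tdp1-knockout DT40 cells stably expressing hTDP1, seeded 400/well; qHTS titration format.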
IL-1B inflam inh: blocks inflammasome-driven IL-1 beta release. activity change, % at 57.5 µM. THP-1 LPS/ATP IL-1B secretion, AlphaLISA, 16 h; stronger effect = lower value. AID 743279. 4.7% of 360,000 active; in the data active means activity change below about -50%; inconclusive means mostly about -30% to -49%
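Secreted IL-1B measured by AlphaLISA bead assay after 16 h compound exposure of THP-1 cells; compounds (final up to 57.5 uM) added 1 h before LPS (250 ng/mL) and ATP (1.25 mM) stimulation; lower signal means less secretion.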
* = called active by the depositor; [ ] = remark or other dose. Compounds with a hit are over-represented: about 19% of the library has one in this group of screens. Unless noted, the call rests on the fitted dose curve; in most records, active means well fitted curve in the direction sought with a large enough effect; inconclusive means small, poorly fitted or top-dose-only effect, or another doubt; inactive means no such curve, though single readings can be large; an effect the other way counts as inactive or inconclusive. Unless noted, on the % scale 0 is the no-effect control and ±100 the full control effect.

How did O=C(NCc1cc(Cl)cc(Cl)c1)c1ccc2nc(COCCO)[nH]c2c1 do in these assays?
HT1080NT lethal: -7%; DT40 TDP1 no CPT: -17%; HT1080 IDH1KD tx: 1%; DT40 TDP1 CPT: inconclusive; IL-1B inflam inh: 1

What do the screens show for `CCn1c(=O)cc(SCC(=O)N2CCC(C)CC2)c2ccccc21`?
HT1080NT lethal: -3%; DT40 TDP1 no CPT: inconclusive; HT1080 IDH1KD tx: -26%; DT40 TDP1 CPT: inconclusive; IL-1B inflam inh: -62*

Results for COc1ccc(C2C=C(C34CC5CC(CC(C5)C3)C4)NC(=S)N2)cc1 (configuration not stated) ?
HT1080NT lethal: -9%; DT40 TDP1 no CPT: inconclusive; HT1080 IDH1KD tx: -3%; DT40 TDP1 CPT: inconclusive; IL-1B inflam inh: 36

Results for CCN(CC)c1ccc(NC(=O)Nc2ccccc2)cc1 ?
HT1080NT lethal: -7%; DT40 TDP1 no CPT: inconclusive; HT1080 IDH1KD tx: -8%; DT40 TDP1 CPT: -8%; IL-1B inflam inh: inconclusive

How did COC(=O)c1c(OCc2ccccn2)cc(=O)n2c1CCN(C(=O)c1cc(C(C)C)nn1C)CC2 do in these assays?
DT40 TDP1 no CPT: -26%; DT40 TDP1 CPT: -3%

How did CCCCNS(=O)(=O)c1ccc(N2CCCCS2(=O)=O)cc1 do in these assays?
DT40 TDP1 no CPT: 23µM*; DT40 TDP1 CPT: inconclusive

What do the screens show for `CCOC1CCCc2oc(-c3ccc(OC)cc3)c(C#CCCO)c21` (configuration not stated)?
HT1080NT lethal: -19%; DT40 TDP1 no CPT: 16µM*; HT1080 IDH1KD tx: inconclusive; DT40 TDP1 CPT: inconclusive

Results for CC(C)CN1C(=O)C(=O)N(CC(=O)N(C)CC(=O)Nc2ccc(Cl)c(C(F)(F)F)c2)C1=O ?
HT1080NT lethal: -2%; DT40 TDP1 no CPT: inconclusive; HT1080 IDH1KD tx: -5%; DT40 TDP1 CPT: inconclusive; IL-1B inflam inh: 37

How did O=c1c(Cl)c(N2CCN(c3ccc(F)cc3)CC2)cnn1C12CC3CC(CC(C3)C1)C2 do in these assays?
HT1080NT lethal: 1%; DT40 TDP1 no CPT: inconclusive; HT1080 IDH1KD tx: 0%; DT40 TDP1 CPT: inconclusive; IL-1B inflam inh: 11

What do the screens show for `COc1ccc(C(=O)NCCN2Cc3ccccc3OC(c3ccsc3)C2)c(OC)n1` (configuration not stated)?
DT40 TDP1 no CPT: -16%; DT40 TDP1 CPT: -13%[9.04 µM]

Results for CCOC(=O)c1nc2cc3n(c(C)c-2c1C)C(C)C(CC)=C3C (configuration not stated) ?
HT1080NT lethal: 0%; DT40 TDP1 no CPT: 18µM*; HT1080 IDH1KD tx: -3%; DT40 TDP1 CPT: 21µM*; IL-1B inflam inh: -73*

Results for Cc1cc(C)c2nccc(/C=C/c3ccc(N(C)C)cc3)c2c1 ?
DT40 TDP1 no CPT: 10µM*; DT40 TDP1 CPT: 11µM*

Results for CC(C)C1C(=O)N(Cc2cn(Cc3ccco3)nn2)CCS(=O)(=O)N1Cc1ccc(-c2cccc(N(C)C)c2)cc1 (configuration not stated) ?
HT1080NT lethal: -19%; DT40 TDP1 no CPT: 16µM*; HT1080 IDH1KD tx: -23%; DT40 TDP1 CPT: inconclusive; IL-1B inflam inh: -30

Results for Cc1cc(C)n2nc(CC#N)c(C#N)c2n1 ?
HT1080NT lethal: 15%; DT40 TDP1 no CPT: -13%; HT1080 IDH1KD tx: 28%; DT40 TDP1 CPT: 14%; IL-1B inflam inh: 16

Results for COc1cc2nc(N3CCOCC3)nc(NC(C)C)c2cc1OC ?
HT1080NT lethal: -2%; DT40 TDP1 no CPT: inconclusive; HT1080 IDH1KD tx: 15%; DT40 TDP1 CPT: inconclusive

How did O=C(c1cccnc1)C1CCCN(Cc2nc(Cc3ccccc3)no2)C1 (configuration not stated) do in these assays?
HT1080NT lethal: -5%; DT40 TDP1 no CPT: -28%; HT1080 IDH1KD tx: 1%; DT40 TDP1 CPT: 2%; IL-1B inflam inh: 11

Results for COc1ccc(NC(=O)CN2CCCCC2)c([N+](=O)[O-])c1 ?
HT1080NT lethal: 0%; DT40 TDP1 no CPT: 13µM*; HT1080 IDH1KD tx: 3%; DT40 TDP1 CPT: 13µM*; IL-1B inflam inh: inconclusive

How did O=c1[nH]n(Cc2ccccc2)c(=O)c2ccccc12 do in these assays?
HT1080NT lethal: 4%; DT40 TDP1 no CPT: 8.9µM*; HT1080 IDH1KD tx: inconclusive; DT40 TDP1 CPT: inconclusive; IL-1B inflam inh: 17

Results for CC(C)(C)c1csc(N/N=C/c2cccnc2)n1 ?
HT1080NT lethal: 0%; DT40 TDP1 no CPT: 1%; HT1080 IDH1KD tx: -16%; DT40 TDP1 CPT: 21%; IL-1B inflam inh: -99*

How did Cc1cc(Br)c(NC(=O)CSc2n[nH]c(N)n2)c(Br)c1 do in these assays?
HT1080NT lethal: -8%; DT40 TDP1 no CPT: 0%; HT1080 IDH1KD tx: 5%; DT40 TDP1 CPT: -23%; IL-1B inflam inh: 0

Results for Cc1c(-c2ccc(F)cc2)nc(N)c(C#N)c1-c1ccco1 ?
HT1080NT lethal: inconclusive; DT40 TDP1 no CPT: 4%; HT1080 IDH1KD tx: 13µM*; DT40 TDP1 CPT: -9%; IL-1B inflam inh: 3

What do the screens show for `COc1ccc(CNC(=O)c2cnn(-c3ncc4c(n3)-c3ccccc3CC4)c2C)cc1OC`?
DT40 TDP1 no CPT: -13%; DT40 TDP1 CPT: 5%[9.04 µM]

Results for CCc1nc2c(OCc3ccc(Cl)cc3)cccn2c1N(C=O)Cc1ccc(OC)cc1 ?
HT1080NT lethal: inconclusive; DT40 TDP1 no CPT: inconclusive; HT1080 IDH1KD tx: inconclusive; DT40 TDP1 CPT: 21µM*; IL-1B inflam inh: 0

How did Cc1[nH]nc(N=CC2=C(O)CC(C)(C)CC2=O)c1-c1ccc(Cl)cc1 do in these assays?
HT1080NT lethal: 4%; DT40 TDP1 no CPT: 12µM*; HT1080 IDH1KD tx: 1%; DT40 TDP1 CPT: 12µM*; IL-1B inflam inh: -7

How did Cc1c(Cc2ccccc2)sc(NC(=O)C(C)(C)C)c1C(N)=O do in these assays?
HT1080NT lethal: -9%; DT40 TDP1 no CPT: 29µM*; HT1080 IDH1KD tx: 1%; DT40 TDP1 CPT: 16µM*; IL-1B inflam inh: 0

How did Cc1ccc(-n2ncc3c(NCCO)ncnc32)cc1Cl do in these assays?
DT40 TDP1 no CPT: -13%; DT40 TDP1 CPT: -19%

How did Cc1c(C(=O)OC2CCCCC2)[nH]c2c1C(=O)CC(c1ccc(C(C)(C)C)cc1)C2 (configuration not stated) do in these assays?
DT40 TDP1 no CPT: 18µM*; DT40 TDP1 CPT: 21µM*

What do the screens show for `CC(C)C[C@H]1CNC(=S)N1C[C@H]1CCCN1C[C@H](Cc1ccc(O)cc1)N1C[C@H](Cc2ccccc2)N(CCc2ccccc2)C1=S`?
HT1080NT lethal: -19%; DT40 TDP1 no CPT: inconclusive; HT1080 IDH1KD tx: -4%; DT40 TDP1 CPT: inconclusive; IL-1B inflam inh: -22

Source: PubChem BioAssay
